The values below come from PubChem BioAssay (NCI).

Molecules are shown by their SMILES. Compounds without any hit were thinned out: in the full panel of roughly 83,000, 20% have a hit.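 96-well plates, one dose, 48 hours. Percent growth reported; active if below 10.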 Values without a mark were called inactive. Calls of active or inactive are those of the source.

Test systems include NCI-H23 lung; NCI-H226 lung; NCI-H322M lung; HOP-62 NSCLC; NCI-H460 lung; HOP-92 NSCLC; NCI-H522 lung; A549/ATCC NSCLC; 786-0 renal; COLO 205 colon.
Common to all, as to assay: NCI-60 one-dose screen, 48 h (100 = growth as untreated, 0 = no growth, -100 = all killed)
Common to all, as to conditions: 10 µM unless noted

Turning to `O=C1NC(c2ccc(Cl)c(Cl)c2)=C/C1=C\c1ccccc1`, the growth was 84.8% with NCI-H23 lung; 57.7% in the test on NCI-H226 lung; 79% in the test on NCI-H322M lung; 69.1% with HOP-62 NSCLC; 18.6% in the test on NCI-H460 lung; 72.1% in the test with HOP-92 NSCLC. For the same compound, the growth is 79% with NCI-H522 lung, 55.1% with A549/ATCC NSCLC, 9.12% (active) in the test with 786-0 renal and 65.2% in the test with COLO 205 colon.

Consider `O=S(=O)(NCCNc1cc(-c2cn(-c3ccccc3)nc2-c2cccc(O)c2)ccn1)c1ccc(F)cc1`, for which the growth in the test with NCI-H23 lung was 33.6%; in the test on NCI-H226 lung, 45.1%; with NCI-H322M lung it was 58.7%; in the test with HOP-62 NSCLC, 48%; in the test with NCI-H460 lung, 22.9%; in the test with HOP-92 NSCLC, 35.7%. The growth was 4.98% (active) in the test on NCI-H522 lung, 26.9% with A549/ATCC NSCLC, -9.01% (active) with 786-0 renal and -49.3% (active) in the test with COLO 205 colon.

As to `O=C1/C(=C\c2ccc(Br)o2)SC(=S)N1CCc1ccc(O)cc1`, the growth is 49.7% with NCI-H23 lung; 97.3% in the test with NCI-H226 lung; 88.3% in the test on NCI-H322M lung; 83.5% with HOP-62 NSCLC; 107% in the test on NCI-H460 lung; 55.3% with HOP-92 NSCLC. In addition, the growth with NCI-H522 lung was 37.8%; in the test on A549/ATCC NSCLC, 100%; in the test on 786-0 renal it was 78.7%; in the test with COLO 205 colon it was 97.8%.

For `C[N+](C)(CCCCCC[N+](C)(C)C1c2ccccc2-c2ccccc21)C1c2ccccc2-c2ccccc21`, the growth in the test on NCI-H23 lung was 103%; in the test on NCI-H226 lung, 108%; with NCI-H322M lung, 131%; in the test on HOP-62 NSCLC it was 113%; with NCI-H460 lung it was 109%; in the test with HOP-92 NSCLC, 117%. For the same compound, the growth in the test with NCI-H522 lung was 80.9%; in the test on A549/ATCC NSCLC it was 102%; in the test on 786-0 renal it was 112%; in the test with COLO 205 colon, 106%.

Take `Cn1c2c(c3ccc(Cl)cc31)-n1cccc1C2=O`: the growth was 95.2% in the test on NCI-H23 lung; 99.3% in the test with NCI-H226 lung; 85.4% in the test on NCI-H322M lung; 107% in the test with HOP-62 NSCLC; 92.9% in the test on NCI-H460 lung; 81.8% in the test on HOP-92 NSCLC. The growth is 71.3% in the test with NCI-H522 lung, 75.1% in the test with A549/ATCC NSCLC, 80.9% in the test with 786-0 renal and 90.4% with COLO 205 colon.

For the compound `COc1ccc(-c2nc(SCC(=O)Nc3ccc(C(C)=O)cc3)[nH]c(=O)c2C#N)cc1`, the growth in the test on NCI-H23 lung was 97.2%; in the test on NCI-H226 lung it was 91%; with NCI-H322M lung, 101%; with HOP-62 NSCLC, 101%; in the test on NCI-H460 lung, 111%; in the test on HOP-92 NSCLC it was 98.3%. For the same compound, the growth is 67.9% with NCI-H522 lung, 85.3% in the test on A549/ATCC NSCLC, 94.7% with 786-0 renal and 115% in the test on COLO 205 colon.

For the compound `Fc1ccc(Nc2nnc(-c3ccc(Cl)cc3)o2)cc1`, the growth in the test with NCI-H23 lung is 95%; in the test with NCI-H226 lung, 93.8%; with NCI-H322M lung, 103%; in the test on HOP-62 NSCLC, 89.5%; with NCI-H460 lung it was 105%; in the test with HOP-92 NSCLC, 95.5%. For the same compound, the growth is 74% in the test with NCI-H522 lung, 81.3% in the test with A549/ATCC NSCLC, 104% in the test with 786-0 renal and 94.2% in the test with COLO 205 colon.

For `CCc1nnc(NC(=O)c2ccoc2COc2ccccc2)s1`, the growth is 57.9% with NCI-H23 lung; 74.3% with NCI-H226 lung; 86.9% in the test on NCI-H322M lung; 56.3% in the test on HOP-62 NSCLC; 27% with NCI-H460 lung; 74.8% in the test on HOP-92 NSCLC. The growth with NCI-H522 lung was 38.6%; with A549/ATCC NSCLC, 62.1%; in the test with 786-0 renal, 72.2%; in the test with COLO 205 colon, 44.2%.

For `COc1ccc(/C(=C\c2ccc3c(c2)OCO3)C(=O)Nc2nc3ccccc3s2)cc1OC`, the growth in the test with NCI-H23 lung is 95.1%; in the test on NCI-H226 lung it was 86.9%; in the test with NCI-H322M lung, 91.4%; with HOP-62 NSCLC it was 94.2%; with NCI-H460 lung, 102%; in the test on HOP-92 NSCLC, 91.4%. In addition, the growth with NCI-H522 lung was 89.5%; with A549/ATCC NSCLC it was 91.5%; in the test on 786-0 renal, 83.7%; with COLO 205 colon, 110%.

`C=C1C(=O)O[C@H]2[C@H]1CC/C(Cn1cc(-c3ccc(F)cc3)nn1)=C\CC[C@@]1(C)O[C@@H]21`: the growth with NCI-H23 lung was 5.71% (active); in the test on NCI-H226 lung it was -31.3% (active); with NCI-H322M lung it was 80.6%; in the test on HOP-62 NSCLC, 44.4%; with NCI-H460 lung, 77.4%; with HOP-92 NSCLC, -67.7% (active). The growth in the test on NCI-H522 lung is -80.4% (active); with A549/ATCC NSCLC it was 60.2%; with 786-0 renal, -71.5% (active); with COLO 205 colon it was -84.4% (active).

Regarding `c1csc(-c2nc(-c3cc4ccccc4c(N4CCOCC4)n3)cs2)c1`, the growth with NCI-H23 lung is 87.8%; with NCI-H226 lung it was 107%; with NCI-H322M lung, 94.1%; in the test on HOP-62 NSCLC it was 97.6%; in the test with NCI-H460 lung, 100%; in the test with HOP-92 NSCLC, 116%. The growth is 93.8% with NCI-H522 lung, 95.6% in the test on A549/ATCC NSCLC, 96.9% with 786-0 renal and 20.5% in the test on COLO 205 colon.

Consider `N#CC1=C(N)Oc2ccc3ccccc3c2C1c1ccccc1` (stereo not given), for which the growth in the test with NCI-H23 lung was 43.9%; with NCI-H226 lung, 51.6%; with NCI-H322M lung it was 62.1%; in the test on HOP-62 NSCLC, 39.7%; in the test with NCI-H460 lung it was 21.7%; in the test with HOP-92 NSCLC, 62.6%. Besides, the growth in the test with NCI-H522 lung is 34.7%; in the test on A549/ATCC NSCLC it was 51%; in the test on 786-0 renal it was 35.5%; in the test on COLO 205 colon, 32.6%.

With `O=C(O)c1cccc2c1-c1ccc(Cl)cc1C2`, the growth is 106% in the test with NCI-H23 lung; 100% in the test with NCI-H226 lung; 97.1% with NCI-H322M lung; 106% in the test with HOP-62 NSCLC; 113% with NCI-H460 lung; 112% in the test on HOP-92 NSCLC. Further, the growth was 88.2% in the test on NCI-H522 lung, 105% in the test with A549/ATCC NSCLC, 110% in the test with 786-0 renal and 114% with COLO 205 colon.
